FMDV inh = antivirals against foot and mouth disease virus; FMDV antiviral cell-based qHTS; AID 1159524; hit rate 1.2% among 410,000; Potency, µM (doses to about 57.9 µM), actives largely listed as inhibitors; calls by dose curve; tested in HEK293T cells; note: read-out not given here; nearly all actives have a fitted effect of over 45% in size
Vaccinia Venus = vaccinia inhibition (Venus reporter); Vaccinia virus Venus reporter expression, fluorescence; Potency, µM (highest dose often 36.5 µM), hits mostly inhibitors; hit rate 0.46% among 330,000; AID 720580; calls by dose curve; tested in A549 cells; note: nearly all actives have a fitted effect of over 30% in size
Vaccinia mCherry = inhibitors of vaccinia virus infection (mCherry reporter signal); Potency, µM (doses to about 36.5 µM), actives largely listed as inhibitors; Vaccinia virus mCherry reporter infection, fluorescence; hit rate 0.63% among 310,000; AID 720579; calls by dose curve; tested in A549 cells; note: nearly all actives have a fitted effect of over 35% in size
HCV inh = inhibitors of hepatitis C virus infection. Huh7.5.1 HCVcc-Cre infection, luciferase reporter, 44 h. Potency, µM (top dose mostly 41.8 µM), hits mostly inhibitors. hit rate 3.4% among 340,000. AID 651820; active = well fitted inhibition curve with a large enough effect; inconclusive = small, poorly fitted or top-dose-only effect, or another doubt; inactive = no such curve, though single readings can be large or run the other way
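A cell-based infection assay in which seeded cells (1,000 per well) receive test compound after 4 h, are inoculated with HCVcc-Cre at approximately 0.5 moi, and are incubated 44 h before luminescence detection.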
LASV entry inh = inhibitors of Lassa virus binding or cell entry | hit rate 1.2% among 300,000 | Potency, µM (doses to about 37.9 µM), usual class: inhibitors | Lassa virus pseudotype entry inhibition, cell reporter | AID 540256; calls by dose curve; tested in HEK293 cells; note: nearly all actives have a fitted effect of over 50% in size
MARV entry inh = inhibitors of Marburg virus binding or cell entry; hit rate 1.8% among 300,000; AID 540276; Marburg virus pseudotyped entry inhibition, cell reporter; Potency, µM (doses to about 37.8 µM), usual class: inhibitors; calls by dose curve; tested in HEK293 cells
Hits are given with their value; . = inactive; ? = inconclusive; / = no result shown; ! = not confirmed by another sample. An excerpt weighted towards active compounds, which were near 5.3% of everything screened.

SMILES	FMDV inh	Vaccinia Venus	Vaccinia mCherry	HCV inh	LASV entry inh	MARV entry inh
COc1ccc2sc(-c3ccccc3OC)c(-c3ccc(OCCN4CCOCC4)cc3)c2c1	.	?	.	?	/	/
CCN(CC(=O)NCc1cccs1)C(=O)/C=C/c1ccc(OC)cc1OC	.	.	.	20µM	.	.
Cc1nc2cc(Cl)ccc2c(=O)n1Cc1ccncc1	.	/	/	.	/	/
O=C(CC1NCCc2ccccc21)Nc1ccccc1 (configuration not stated)	.	.	.	.	.	.
Cc1nc(N2CCN(c3ccccc3)CC2)c2c3c(sc2n1)CCC3	/	/	/	/	/	.
COC(=O)CC=C[C@@H](C)[C@@H](C=NO[C@H](C)c1cn([C@H](CO)Cc2ccccc2)nn1)NS(=O)(=O)c1ccc(C)cc1	/	/	/	/	?	.
COc1ccc(-c2c(C)nn3c(N4CCC(C(=O)NCCN(C)C)CC4)cc(C)nc23)cc1OC	.	/	/	?	.	21µM
N#Cc1nc(N2CCCCC2)nc(N2CCOCC2)n1	/	.	.	?	.	.
COc1ccc(COC(=O)NNC(=O)c2ccc(OC)cc2)cc1	.	.	.	.	1.3µM	.
Cc1ccc2nc(N3CCN(C)CC3)c(C#N)cc2c1	.	.	.	.	.	?
O=C(COc1cccc(F)c1)Nc1nc(-c2ccncc2)cs1	?	/	/	.	/	/
CCn1c(=O)c(C(=O)NCCc2ccc(OC)c(OC)c2)c(O)c2ccccc21	.	/	/	?	/	/
C=C(CCC(=O)c1ccccc1)C(=O)c1ccccc1	?	?	.	?	?	?
CC(=O)c1ccc(N2CCN(C(=O)c3nn(Cc4ccccc4)c(=O)c4ccccc34)CC2)cc1	.	.	.	?	10µM	?
NNC(=O)c1cc(-c2cccs2)nc2ccccc12	.	/	/	.	/	/
COc1ccc(N(C(=O)Nc2ccc(Cl)cc2)C2=NCCC2)cc1	/	.	.	?	6.5µM	.
COc1cc2c(cc1OC)C(c1ccc(Cl)cc1)N(c1ccc(C)c(F)c1)C(=O)C2 (configuration not stated)	?	.	.	/	?	.
Cc1ccc(NC(=O)c2ccc(OCc3c(C)noc3C)cc2)cc1C	32µM	.	.	4.5µM	?	10µM
CCOC(=O)c1ccc(N2C(=O)c3[nH]nc(-c4ccc(C)cc4)c3C2c2ccc(O)c(OCC)c2)cc1 (configuration not stated)	?	.	.	/	?	?
O=S(=O)(c1ccc(Cl)cc1)N1CCN(c2nc(Nc3cc(Cl)ccc3O)nc3ccccc23)CC1	/	.	.	/	/	/
CCN(CC)c1ccc(/C=N/Nc2ccc(C)cc2)c(O)c1	.	.	.	.	.	.
O=S(=O)(c1ccccc1)N1CCN(C(=S)NC2CCCC2)CC1	.	.	.	.	.	.
CCc1nc2cc(C(=O)NC3CCOC(C)(C)C3)cc(NC(=O)c3ccccc3OC)c2n1C (configuration not stated)	.	.	.	/	/	/
O=C(CSc1ccc(-c2cccnc2)nn1)Nc1ccc(Br)cc1	?	?	?	12.6µM	?	.
O=C(COc1nsnc1N1CCOCC1)N/N=C/c1ccccc1O	.	?	22.4µM	?	?	?
SMILES	FMDV inh	Vaccinia Venus	Vaccinia mCherry	HCV inh	LASV entry inh	MARV entry inh
Cc1nc2c(O)c3c(c(O)c2nc1C)C1C=CC3CC1	7.1µM	.	.	7.9µM	?	?
COc1ccc(CN2CCC3(CCC(CNC(=O)C4CCCO4)O3)CC2)c(C)c1C (configuration not stated)	.	.	.	/	/	/
COC(=O)c1ccc(NC(=O)CC2C(=O)N(c3cccc(C)c3)C(=O)N2Cc2ccco2)cc1 (configuration not stated)	.	.	.	/	.	/
Cc1ccc(NC(=O)c2cccc(S(=O)(=O)N3CCN(c4ccccc4)CC3)c2)nc1	.	.	.	12.6µM	.	?
O=C(NCc1ccc(F)cc1)c1ccc(CSCc2cccc(Cl)c2)o1	.	.	.	/	.	/
CN(C)S(=O)(=O)c1cc(C(=O)NCc2ccccc2)c(Cl)cc1Cl	.	/	/	13µM	.	.
COc1cc2sc3cc(NCc4ccc5c(c4)OCO5)ccc3c(=O)c2cc1OC	.	?	?	?	/	/
Cc1ccc(S(=O)(=O)CCC(=O)OCC(=O)NC(=O)c2ccccc2)cc1	.	.	.	.	.	.
O=C(Nc1nnc([C@@H]2C[C@H](O)[C@@H](CO)O2)s1)c1c(F)cccc1F	.	.	.	/	/	/
COc1ccc(Oc2nc(-c3ccncc3)nc3ccccc23)cc1	?	.	.	?	.	?
O=C(CC(=O)c1ccccc1)Nc1ccc2c(c1)OCCO2	.	.	/	.	8.9µM	?
O=c1cc(C(F)(F)F)[nH]c2c(C(F)(F)F)cccc12	?	12.6µM	?	.	?	?
COc1ccc2[nH]c(C(O)C(O)c3nc4c(OC)c(OC)ccc4[nH]3)nc2c1OC (configuration not stated)	/	.	.	/	/	/
COc1ccc(NC(=O)c2cnn(-c3ccccc3)c2C)cc1OC	.	.	.	.	.	.
Cc1c(C(=O)Nc2cccc(F)c2)cnn1-c1ccccc1	.	.	.	11µM	?	?
c1ccc(Oc2nc(-c3ccccn3)nc3ccccc23)cc1	.	?	?	7.9µM	?	?
O=C(NC1CCN(Cc2ccccc2)CC1)c1cc(S(=O)(=O)Nc2ccc(F)cc2)ccc1Cl	.	.	.	?	?	?
CC(C)[C@H]1COCCS(=O)(=O)N1Cc1cccc([N+](=O)[O-])c1	/	28µM	?	/	/	/
CCN(c1ccccc1)S(=O)(=O)c1ccc(NC(=O)c2nc(S(C)(=O)=O)ncc2Cl)cc1	28µM	?	?	?	?	.
Cc1ccc(S(=O)(=O)/N=C(/Nc2cccc(O)c2)c2ccccc2)cc1	.	.	.	11µM	.	?
CCOc1ccc(NS(=O)(=O)c2cc(NC(=O)c3ccc(C)cc3)ccc2Cl)cc1	.	?	?	7.9µM	?	?
O=[N+]([O-])/C=C/c1cn(Cc2ccc(Cl)cc2)c2ccccc12	35µM	?	.	?	?	?
O=C(N/N=C/c1cc(Br)ccc1O)c1cccc(N2CCCC2=O)c1	.	?	7.9µM	?	?	23µM
CCOC(=O)c1c(NC(NC(=O)C(C)C)C(Cl)(Cl)Cl)sc2c1CCC2 (configuration not stated)	?	.	.	?	?	11µM
O=C(Nc1ccc([N+](=O)[O-])cc1Cl)c1cc(Cl)ccc1O	6.31µM!	?	?	1.26µM	1.3µM	1.12µM
Cc1ccc(CNC(=O)c2sc3ccc(S(=O)(=O)N4CCCCC4)cc3c2N)cc1	/	/	/	32µM	/	.
O=S(=O)(c1ccc(-c2nnc(SCc3nnc(-c4ccccc4)o3)o2)cc1)N1CCCC1	.	/	/	?	.	.
CC(C)n1ncc2c(C(=O)N3CCN(Cc4ccc(Br)s4)CC3)cc(C3CC3)nc21	.	/	/	10µM	/	/
